From PubChem BioAssay
Calls of active or inactive are those of the source. Unless noted, the rule behind the calls is not given here.

Tests used:
[1] = system: Wnt5a (protein binding on small-molecule microarray); experiment: small molecules binding Wnt5a protein – biophysical, small-molecule microarray, 635/667 nm fluorescence, primary screen (AID 1142); settings: 635 nm fluorescence, higher = more signal;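 note: fluorescence read at 667 nm with signal to noise per printed feature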
[2] = ATP-based viability of Huh7 replicon cells – cell-based, CellTiter-Glo luminescence, basal, 48 h, cytotoxicity control for HCV replication inhibitor project, primary screen (AID 1143); settings: higher = more signal, called active from +8 up or from −8 down;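 note: Huh7 hepatoma cells carrying a hepatitis C replication reporter with no stimulus; test concentration not given here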
[3] = Pseudomonas biofilm growth suppression – PAO1 strain, BacTiter-Glo luminescence, LB-PBS, primary screen (AID 1144); settings: P. aeruginosa PAO1 biofilm, 12 h, higher = more signal
[4] = basal CRE-LacZ reporter activity in PC12 – cell-based, unstimulated, primary screen (AID 1145); settings: no forskolin, luminescence, 4.5 h, higher = more signal, called active from +8 up or from −8 down
[5] = forskolin-driven CRE-LacZ activity in PC12 – cell-based, CRE-LacZ reporter, forskolin-stimulated, primary screen (AID 1146); settings: luminescence, 4.5 h, higher = more signal, called active from +8 up or from −8 down;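 note: PC12 cells with 6xCRE LacZ reporter stimulated by forskolin 10 µM; beta-galactosidase reporter signal reflecting CREB driven transcription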
[6] = biological target: Streptavidin (Streptomyces avidinii) (UniProt P22629); experiment: compounds binding control protein streptavidin – biophysical, small-molecule microarray, 635/667 nm fluorescence, artefact control for SMM compound annotation, primary screen (AID 1147); settings: higher = more signal;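 note: signal reflects streptavidin binding to arrayed compounds as a control protein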
[7] = probe aInhba binding on compound microarray – biochemical, small-molecule microarray, 635/667 nm fluorescence, primary screen (AID 1148); settings: higher = more signal;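 note: score merges 667nm spot fluorescence with signal-to-noise for antibody binding to printed compounds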
[8] = biological target: Torsin-1A (Homo sapiens) (UniProt O14656); experiment: TOR1A wild-type binding on microarray – cell lysate, small-molecule microarray, lysate, 635/667 nm, primary screen (AID 1149); settings: COS7 hTOR1A-WT lysate, 635 nm fluorescence, higher = more signal
[9] = biological target: Torsin-1A (Homo sapiens) (UniProt O14656); experiment: torsin A mutant lysate binding on microarrays – cell lysate, small-molecule microarray, COS7 lysate, 635/667 nm fluorescence, primary screen (AID 1150); settings: COS7 hTOR1A mutant lysate, 635 nm fluorescence, higher = more signal;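 note: score pools 667 nm emission and signal to noise measuring lysate protein binding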
[10] = system: Sonic hedgehog protein (Shh); experiment: Sonic hedgehog microarray binding compounds – biochemical, small-molecule microarray, 635/667 nm fluorescence, primary screen (AID 1151); settings: 635 nm fluorescence, higher = more signal;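 note: Shh protein binding to compounds spotted on small-molecule microarray slides; score combines spot fluorescence intensity with signal-to-noise across triplicate slides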
[11] = optical density shifts of acrAB sulA E. coli – strain DRC41, OD650, 48 h, E. coli filamentation inducer project, primary screen (AID 1152); settings: higher = more signal, called active from +8 up or from −8 down;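 note: E. coli MC1000 strain DRC41 lacking acrAB efflux pump and sulA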
[12] = probe aLefty1 binding on compound microarray – biochemical, small-molecule microarray, 635/667 nm fluorescence, primary screen (AID 1153); settings: higher = more signal;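 note: score merges spot fluorescence with signal-to-noise ratio from the scanned slide images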
[13] = plasmodial surface anion channel blockers, osmotic lysis – cell-based, P. falciparum Indochina, OD700, 1 h, primary screen (AID 1154); settings: P. falciparum Indochina infected RBC osmotic lysis, higher = more signal, called active from +8 up or from −8 down
[14] = plasmodial surface anion channel blockers, osmotic lysis – cell-based, P. falciparum Indochina, OD700, 2 h, primary screen (AID 1155);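 note: lysis reports solute entry through the parasite surface anion channel PSAC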; settings: P. falciparum Indochina infected erythrocytes, higher = more signal, called active from +8 up or from −8 down
[15] = changes in parasitized red cell lysis, either direction – P. falciparum Indochina, OD700, 3 h, PSAC antagonist project, primary screen (AID 1156); settings: P. falciparum-infected erythrocytes, osmotic lysis, higher = more signal, called active from +8 up or from −8 down
[16] = plasmodial surface anion channel blockers, osmotic lysis – cell-based, P. falciparum Indochina, OD700, 18 h, primary screen (AID 1157); settings: P. falciparum Indochina infected erythrocytes, osmotic lysis OD700, 18 h; higher = more signal, called active from +8 up or from −8 down
[17] = S6 kinase pathway phospho-S6 level changes – cell-based, A549, cytoblot, luminescence, serum-stimulated, primary screen (AID 1158); settings: 5 h, higher = more signal;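 note: serum-stimulated A549 lung adenocarcinoma cells; signal is phosphorylated S6 detected by cytoblot immunostaining with HRP secondary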
[18] = biological target: NADPH oxidase 2 (Homo sapiens) (UniProt P04839); experiment: compounds shifting NOX2 Amplex Red fluorescence – cell-based, HEK293-NOX2, PMA-stimulated, NOX inhibitor project, primary screen (AID 1159); settings: 45 min, higher = more signal, called active from +8 up or from −8 down; note: test concentration not given here
[19] = biological target: NADPH oxidase 4 (Homo sapiens) (UniProt Q9NPH5); experiment: compounds shifting NOX4 Amplex Red fluorescence – cell-based, HEK293-NOX4, tetracycline-induced, NOX inhibitor project, primary screen (AID 1160); settings: HEK293-NOX4, Amplex Red H2O2 fluorescence, 45 min; higher = more signal, called active from +8 up or from −8 down
[20] = biological target: NADPH oxidase 5 (Homo sapiens) (UniProt Q96PH1); experiment: compounds shifting NOX5 Amplex Red fluorescence – cell-based, HEK293-NOX5, NOX inhibitor project, primary screen (AID 1161); settings: HEK293-NOX5, ionomycin, 45 min, higher = more signal
Chain of NADPH oxidase 5 (Homo sapiens) (Q96PH1 whole entry, looked up): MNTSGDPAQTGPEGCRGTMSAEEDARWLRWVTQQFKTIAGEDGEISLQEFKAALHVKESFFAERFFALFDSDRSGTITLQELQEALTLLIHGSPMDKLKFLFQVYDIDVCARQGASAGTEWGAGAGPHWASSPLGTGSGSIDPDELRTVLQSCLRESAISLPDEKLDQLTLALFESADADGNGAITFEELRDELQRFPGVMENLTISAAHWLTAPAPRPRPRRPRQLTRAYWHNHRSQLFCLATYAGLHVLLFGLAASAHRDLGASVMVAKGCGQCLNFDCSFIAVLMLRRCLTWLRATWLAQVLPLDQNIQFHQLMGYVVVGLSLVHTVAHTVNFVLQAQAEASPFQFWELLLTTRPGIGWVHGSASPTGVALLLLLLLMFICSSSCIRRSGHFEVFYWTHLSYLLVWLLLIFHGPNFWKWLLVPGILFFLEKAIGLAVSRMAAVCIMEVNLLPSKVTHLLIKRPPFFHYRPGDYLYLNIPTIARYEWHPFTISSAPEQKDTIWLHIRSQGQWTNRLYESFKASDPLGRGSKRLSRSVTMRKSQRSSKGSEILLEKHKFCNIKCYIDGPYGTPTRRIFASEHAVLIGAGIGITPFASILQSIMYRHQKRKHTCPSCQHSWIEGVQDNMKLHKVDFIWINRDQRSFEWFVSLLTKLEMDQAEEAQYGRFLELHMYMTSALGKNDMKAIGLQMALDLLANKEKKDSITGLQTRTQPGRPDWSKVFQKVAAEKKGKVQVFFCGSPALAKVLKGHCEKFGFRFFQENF

Chain of NADPH oxidase 4 (Homo sapiens) (Q9NPH5 whole entry, looked up): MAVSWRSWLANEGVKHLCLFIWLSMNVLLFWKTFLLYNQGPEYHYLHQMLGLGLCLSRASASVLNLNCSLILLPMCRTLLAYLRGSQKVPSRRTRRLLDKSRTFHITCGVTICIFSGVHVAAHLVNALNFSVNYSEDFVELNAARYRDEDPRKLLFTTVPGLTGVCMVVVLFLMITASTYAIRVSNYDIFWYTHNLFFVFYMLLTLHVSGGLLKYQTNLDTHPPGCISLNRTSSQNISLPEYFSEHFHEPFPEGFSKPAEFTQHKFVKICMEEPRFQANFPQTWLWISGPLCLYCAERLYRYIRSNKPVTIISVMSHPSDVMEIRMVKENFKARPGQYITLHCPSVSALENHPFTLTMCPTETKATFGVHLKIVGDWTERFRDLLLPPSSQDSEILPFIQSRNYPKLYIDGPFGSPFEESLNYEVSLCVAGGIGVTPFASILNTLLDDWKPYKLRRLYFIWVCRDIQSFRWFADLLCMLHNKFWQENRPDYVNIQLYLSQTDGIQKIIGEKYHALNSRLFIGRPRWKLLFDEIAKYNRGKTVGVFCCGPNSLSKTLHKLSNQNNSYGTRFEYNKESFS
Chain of Streptavidin (Streptomyces avidinii) (P22629 whole entry, looked up): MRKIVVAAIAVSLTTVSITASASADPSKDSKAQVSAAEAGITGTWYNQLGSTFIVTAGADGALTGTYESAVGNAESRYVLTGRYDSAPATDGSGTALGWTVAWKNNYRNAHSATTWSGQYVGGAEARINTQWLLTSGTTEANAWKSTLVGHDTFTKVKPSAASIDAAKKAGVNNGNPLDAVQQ
Chain of Torsin-1A (Homo sapiens) (O14656 whole entry, looked up): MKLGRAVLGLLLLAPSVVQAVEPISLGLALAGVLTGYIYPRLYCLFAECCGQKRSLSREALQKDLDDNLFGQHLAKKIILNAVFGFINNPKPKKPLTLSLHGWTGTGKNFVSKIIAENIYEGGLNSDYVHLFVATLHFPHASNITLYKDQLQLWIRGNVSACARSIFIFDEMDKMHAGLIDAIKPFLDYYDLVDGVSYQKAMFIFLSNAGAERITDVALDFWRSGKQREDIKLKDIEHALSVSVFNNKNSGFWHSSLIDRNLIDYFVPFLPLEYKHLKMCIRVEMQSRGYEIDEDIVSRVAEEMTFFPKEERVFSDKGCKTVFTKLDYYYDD
Chain of NADPH oxidase 2 (Homo sapiens) (P04839 whole entry, looked up): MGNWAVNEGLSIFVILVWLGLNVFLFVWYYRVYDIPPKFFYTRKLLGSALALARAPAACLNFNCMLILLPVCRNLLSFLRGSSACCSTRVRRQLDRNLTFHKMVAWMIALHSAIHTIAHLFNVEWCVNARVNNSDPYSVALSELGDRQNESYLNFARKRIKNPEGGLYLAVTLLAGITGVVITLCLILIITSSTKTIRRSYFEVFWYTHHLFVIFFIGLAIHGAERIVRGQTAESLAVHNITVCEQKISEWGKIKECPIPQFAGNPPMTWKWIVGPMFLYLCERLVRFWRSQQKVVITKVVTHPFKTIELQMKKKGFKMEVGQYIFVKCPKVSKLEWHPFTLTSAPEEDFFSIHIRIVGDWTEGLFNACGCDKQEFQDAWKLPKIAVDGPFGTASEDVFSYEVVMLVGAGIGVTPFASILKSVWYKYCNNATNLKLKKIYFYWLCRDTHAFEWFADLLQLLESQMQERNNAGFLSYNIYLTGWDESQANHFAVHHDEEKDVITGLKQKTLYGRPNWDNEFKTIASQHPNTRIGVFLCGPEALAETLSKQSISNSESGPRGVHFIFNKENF

Row | SMILES | composite z-score [1] | z-score [2] | z-score [3] | z-score [4] | z-score [5] | composite z-score [6] | composite z-score [7] | composite z-score [8] | composite z-score [9] | composite z-score [10] | z-score [11] | composite z-score [12] | z-score [13] | z-score [14] | z-score [15] | z-score [16] | z-score [17] | z-score [18] | z-score [19] | z-score [20]
1 | O=C1N(Cc2ccccc2)c2ccccc2C[C@@]12COC(c1ccc(OCCCO)cc1)=N2 | 0.82 | -3.39 (inactive) | -0.576 (inactive) | 2.41 (inactive) | -0.914 (inactive) | 0.431 | 0.397 | 0.492 | 1.03 | 0.383 | 0.0226 (inactive) | 0.391 | 25.5 (active) | 10.1 (active) | 3.4 (inactive) | 1.33 (inactive) | 0.255 | -0.231 (inactive) | -0.221 (inactive) | -1.79
2 | COCCOC(=O)N1C(=O)[C@@]2(c3ccccc31)[C@H](c1ccc(O)cc1)N1[C@H](c3ccccc3)[C@H](c3ccccc3)OC(=O)[C@H]1[C@@H]2C(=O)N1CCCCCCC1 | 1.08 | -2.61 (inactive) | -1.17 (inactive) | 0.0816 (inactive) | -0.0911 (inactive) | 3.03 | 2.08 | 1.32 | 2.13 | 1.96 | -0.59 (inactive) | 2.86 | -0.0501 (inactive) | 0.619 (inactive) | -0.363 (inactive) | 0.14 (inactive) | -0.43 | 0.54 (inactive) | 0.898 (inactive) | 1.32
3 | CN1C(=O)C2C(C1=O)C1C=C(c3ccc(CO)cc3)C2C(C2CC2)N1C (stereo not given) | -0.283 | -0.131 (inactive) | 0.178 (inactive) | -0.219 (inactive) | 0.173 (inactive) | -0.095 | -0.128 | 0.508 | 0.286 | -0.605 | 0.235 (inactive) | -0.177 | 0.773 (inactive) | 0.892 (inactive) | 0.472 (inactive) | 0.184 (inactive) | 0.691 | -1.19 (inactive) | -0.394 (inactive) | 0.163
4 | COc1ccc([Si](C)(C)[C@H]2[C@H](CCO)O[C@@]3(C(=O)N(Cc4ccc(NC(=O)[C@H](C)O)cc4)c4ccccc43)[C@@H]2C)cc1 | 0.185 | -8.05 (active) | -0.159 (inactive) | 5 (inactive) | -1.71 (inactive) | 0.674 | -0.0405 | 0.189 | 0.753 | 0.785 | 0.0546 (inactive) | -0.0984 | 29.9 (active) | 25.8 (active) | 2.52 (inactive) | 2.46 (inactive) | 1.27 | 0.25 (inactive) | 1.39 (inactive) | -0.66
